The source of these data is PubChem BioAssay AID720706 (Broad Institute, 2013).

Among all 350,000 compounds or so, about 5,500 (1.6%) were called active.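 How the source made its calls: active means significant combined selectivity score with lowered wild-type GFP, culture density cut under 30%, mutant RFP and density less affected; inactive means any of these conditions unmet.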 This excerpt belongs to a sample that is enriched for actives.

The test in a line: GFP drop in mixed WT/humanized-ribosome E. coli culture – GFP/RFP fluorescence, OD600, single point, bacterial rRNA inhibitor project, primary screen (AID 720706). The note with it: E. coli WT GFP vs humanized-ribosome RFP mutants, 24 h; GFP signal change (wild-type ribosome): stronger effect = lower value, DMSO median 0, no signal -100; OD600 change: measured here: OD600 growth, DMSO median 0, no signal -100; RFP signal change: measured here: RFP humanized mutant strains, DMSO median 0, no signal -100, concentration not given here.
`COc1cccc(S(=O)(=O)N2CCCCN3[C@H](CO)[C@H](c4ccc(C#CC5CC5)cc4)[C@H]3C2)c1`: the GFP signal change (wild-type ribosome) was -57.8% (inactive), the OD600 change is -71% and the RFP signal change is -6.51%.

In the case of `Cc1ccc2cc(/C=N/Nc3ccc(C(=O)O)cc3)c(Cl)nc2c1`, the GFP signal change (wild-type ribosome) was 8.25% (inactive), the OD600 change amounted to -7.45% and the RFP signal change was 2.99%.

Turning to `Cc1noc(C)c1NC(=O)Nc1ccc2c(c1)C(=O)N([C@H](C)CO)C[C@@H](C)[C@@H](CN(C)Cc1ccncc1)OCCCC[C@H](C)O2`, the GFP signal change (wild-type ribosome) was 0.824% (inactive), the OD600 change was 10.7% and the RFP signal change came to -1.14%.

On to `CO[C@@H]1CN(C)C(=O)c2ccc(NS(C)(=O)=O)cc2OC[C@@H](C)N(C(=O)C2CCOCC2)C[C@@H]1C`, for which the GFP signal change (wild-type ribosome) was 2.81% (inactive), the OD600 change is -0.862% and the RFP signal change was -0.242%.

With `Cc1ccc(S(=O)(=O)N(C)C[C@@H]2Oc3ccc(NS(=O)(=O)c4cccs4)cc3C(=O)N([C@@H](C)CO)C[C@H]2C)cc1`, the GFP signal change (wild-type ribosome) is -5.79% (inactive), the OD600 change is -10.9% and the RFP signal change was 1.46%.

Take `Cn1nc(-c2ccccc2)c2cc([N+](=O)[O-])ccc21`: the GFP signal change (wild-type ribosome) was 0.085% (inactive), the OD600 change was 1.86% and the RFP signal change was -0.696%.

In the case of `COCC(=O)Nc1ccc2c(c1)C(=O)N(C)[C@H]1CC[C@@H](CC(=O)NCc3cccc(F)c3)O[C@H]1CO2`, the GFP signal change (wild-type ribosome) is 3.46% (inactive), the OD600 change was 6.34% and the RFP signal change is 1.53%.

Turning to `COc1ccc(C(=O)C2CCCN(C(=O)c3ccc(OC)o3)C2)c(C)c1` (centres undefined), the GFP signal change (wild-type ribosome) is -3.94% (inactive), the OD600 change was -8.41% and the RFP signal change was determined as -1.22%.

For the compound `O=C(COC(=O)Cc1c[nH]c2ccccc12)NCCc1ccccc1`, the GFP signal change (wild-type ribosome) is 1.61% (inactive), the OD600 change came out at -7.07% and the RFP signal change stood at 1.57%.

With `O=C(COC(=O)c1ccc(O)cc1O)c1ccc2c(c1)OCCO2`, the GFP signal change (wild-type ribosome) is -13.2% (inactive), the OD600 change was -20.4% and the RFP signal change is 0.835%.

`CCC(C)(C)NC(=O)/C=C/c1cc(OC)c(OC)c(S(=O)(=O)N2CCc3ccccc32)c1`: the GFP signal change (wild-type ribosome) is 25% (inactive), the OD600 change is 13.4% and the RFP signal change came to -10.2%.

As for `CC(C)NC(=O)/C(C#N)=C\c1ccc(N(C)C)c(Br)c1`, the GFP signal change (wild-type ribosome) is -19.9% (active), the OD600 change was -12.4% and the RFP signal change is 3.85%.

On to `COc1ccc(/C=C/C(=O)Nc2ccc(C34CC5CC(CC(O)(C5)C3)C4)cc2)cc1OC`, for which the GFP signal change (wild-type ribosome) is -3.43% (inactive), the OD600 change was -9.24% and the RFP signal change was 7.24%.

Consider `CCCNC(=O)N1C[C@H]2[C@@H](c3ccccc31)[C@H](CO)N2C(=O)NC(C)C`, for which the GFP signal change (wild-type ribosome) is 2.8% (inactive), the OD600 change was found to be 10.8% and the RFP signal change is 1.99%.

For `O=C(NCCc1ccccc1)c1c[nH]c2ccc(F)cc2c1=O`, the GFP signal change (wild-type ribosome) was -31.8% (active), the OD600 change was -19.6% and the RFP signal change is -3.4%.

Turning to `COc1ccc(C(C)=O)cc1COc1ccc(Cl)c(C)c1`, the GFP signal change (wild-type ribosome) was -21% (active), the OD600 change was 2.55% and the RFP signal change is 1.65%.

For `O=C(Cc1ccccc1)N1N=C(c2ccncc2)CC1(O)C(F)(F)F` (centres undefined), the GFP signal change (wild-type ribosome) was 7.85% (inactive), the OD600 change was -1.11% and the RFP signal change turned out to be 2.05%.

For `NC(=O)c1ccccc1N(Cc1ccccc1)S(=O)(=O)c1ccccc1`, the GFP signal change (wild-type ribosome) was -4.05% (inactive), the OD600 change was -16.6% and the RFP signal change is -0.699%.

Turning to `S=C(NN=Cc1ccccn1)Nc1ccccn1`, the GFP signal change (wild-type ribosome) was -3.3% (inactive), the OD600 change is 1.4% and the RFP signal change is -6.11%.

For the compound `O=C(C[C@@H]1C[C@H]2c3cc(NS(=O)(=O)c4ccc(F)cc4)ccc3O[C@H]2[C@H](CO)O1)NC1CCCC1`, the GFP signal change (wild-type ribosome) is -1.46% (inactive), the OD600 change worked out at -4.87% and the RFP signal change amounted to -0.359%.

Turning to `CC1CCCCC1NC(=O)COC(=O)Cc1ccc(Br)cc1` (centres undefined), the GFP signal change (wild-type ribosome) was -12.8% (inactive), the OD600 change is -7.61% and the RFP signal change was 2.98%.

As for `CC(C)(C)C(=O)OCc1nc(-c2ccc(O)c(O)c2)cs1`, the GFP signal change (wild-type ribosome) was -25.8% (active), the OD600 change is -12.7% and the RFP signal change was determined as -1.12%.

As to `CC(C)NC(=O)N(C)C[C@H]1Oc2ccc(N)cc2C(=O)N(C)C[C@@H]1C`, the GFP signal change (wild-type ribosome) is 0.734% (inactive), the OD600 change is 6.88% and the RFP signal change was -0.42%.

For `O=C(NCCN1CCCCC1)[C@@H]1N[C@@H]2c3ccc(-c4ccccc4)c(=O)n3C[C@@H]2[C@H]1CO`, the GFP signal change (wild-type ribosome) was -1.4% (inactive), the OD600 change came to 4.26% and the RFP signal change is -4%.

Regarding `COc1ccc(CNC(=O)C[C@@H]2C=C[C@@H](NC(=O)c3ccc4c(c3)OCO4)[C@@H](CO)O2)cc1`, the GFP signal change (wild-type ribosome) is 3.42% (inactive), the OD600 change came out at 5.74% and the RFP signal change stood at -0.879%.

As to `COc1ccc2c3c(n(C)c2c1)[C@H](CO)N(C(=O)Cc1ccccc1)CC31CCN(C)CC1`, the GFP signal change (wild-type ribosome) is 4.41% (inactive), the OD600 change was found to be 5.73% and the RFP signal change amounted to -1.31%.

Turning to `CCCN1C[C@@H](C)[C@@H](OC)CN(C)C(=O)c2cc(NC(=O)NC3CCCCC3)ccc2OC[C@H]1C`, the GFP signal change (wild-type ribosome) was 2.68% (inactive), the OD600 change stood at 4.16% and the RFP signal change was -1.33%.

In the case of `CCn1c(SCC(=O)Nc2cc(C)c(Cl)cc2OC)nnc1-c1ccco1`, the GFP signal change (wild-type ribosome) is -38.4% (inactive), the OD600 change came out at -53.5% and the RFP signal change was -9.88%.

For the compound `Cn1cnc(S(=O)(=O)N2C[C@@H](O)COC[C@H]3O[C@H](CC(=O)N4CCN(c5ccccc5)CC4)CC[C@@H]32)c1`, the GFP signal change (wild-type ribosome) is 9.71% (inactive), the OD600 change was 22% and the RFP signal change worked out at -0.0733%.

Turning to `COc1ccc(NC(=O)N2CCC(Cc3ccccc3)CC2)cc1`, the GFP signal change (wild-type ribosome) was -3.82% (inactive), the OD600 change is -5.59% and the RFP signal change was -1.73%.

As to `COc1cccc(NS(=O)(=O)c2ccc(-c3coc(C)n3)cc2)c1`, the GFP signal change (wild-type ribosome) is -28.4% (active), the OD600 change was -10.5% and the RFP signal change was 9.54%.

`O=C(NC(=S)Nc1ncccn1)c1ccccc1Br`: the GFP signal change (wild-type ribosome) was -2.07% (inactive), the OD600 change was 4.96% and the RFP signal change is -3.8%.

Turning to `CCc1ccc2nc(N(CCCN(C)C)C(=O)c3ccc4c(c3)OCCO4)sc2c1`, the GFP signal change (wild-type ribosome) is -22.5% (active), the OD600 change was -7.47% and the RFP signal change was 6.9%.
